Bioassay records deposited in PubChem by National Center for Advancing Translational Sciences (NCATS).
D2 PAM-1: positively modulates the human D2 dopamine receptor allosterically; HEK293 T-REx D2, calcium flux, EC20 dopamine potentiation; potentiation, % at 10 µM; hit rate 0.34% among 340,000; AID 485347;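 active = potentiation over 3 SD above the plate norm, cut at about 30% in these data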; note: 0% is about no effect
Target sequence (P14416 whole entry, looked up): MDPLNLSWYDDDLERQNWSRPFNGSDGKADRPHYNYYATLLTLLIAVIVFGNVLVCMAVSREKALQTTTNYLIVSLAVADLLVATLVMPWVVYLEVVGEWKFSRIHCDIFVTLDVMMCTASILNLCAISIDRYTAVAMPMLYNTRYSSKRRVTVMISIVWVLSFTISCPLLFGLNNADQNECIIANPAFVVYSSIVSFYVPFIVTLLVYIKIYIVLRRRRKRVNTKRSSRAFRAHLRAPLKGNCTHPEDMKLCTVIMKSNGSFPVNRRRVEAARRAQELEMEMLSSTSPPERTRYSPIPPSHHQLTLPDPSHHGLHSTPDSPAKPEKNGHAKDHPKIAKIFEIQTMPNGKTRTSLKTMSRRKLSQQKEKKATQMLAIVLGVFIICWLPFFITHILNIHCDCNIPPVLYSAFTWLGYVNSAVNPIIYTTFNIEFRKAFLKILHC
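Using a no-wash calcium dye in inducible, force-coupled HEK293 Trex cells expressing D2, we tracked fluorescence each second for 180 s after compound, then for 180 s after EC20 dopamine to detect augmented signalling.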
D2 ag-1: D2 dopamine receptor (human) agonism. activation, % at 2 µM. HEK293 T-REx D2 cells, calcium flux agonist mode. P14416. hit rate 0.53% among 340,000;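 active = activation over 3 SD above normal in the single-dose calcium agonist read, cut at about 30% in these data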; note: 0% is about no effect
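Calcium-flux readout, 1 cycle/sec over 180 s following compound pin transfer, in inducible HEK293 Trex D2 cells (force-coupled); dopamine controls included. Positive calcium responses during this window marked compounds as potential agonists.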
D2 ag-2: human D2 receptor agonism in beta-arrestin assay | P14416 | activation, % (concentration not given with the values) | hit rate 0.084% among 360,000 | DiscoveRx PathHunter D2 beta-arrestin, luminescence, 90 min; 100% = 57 uM dopamine signal; in the data active = activation above about 40%
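Agonist mode: compounds alone added to overnight-plated D2 PathHunter cells for 90 min at 37 C, with 57 uM final dopamine (EC100) defining full response. Beta-arrestin recruitment detected by chemiluminescent reagent, read after 1 h at ambient temperature.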
D2 PAM-2: human D2 receptor positive allosteric modulation. DiscoveRx D2 beta-arrestin cells, luminescence, 90 min; 100% = 57 uM dopamine signal. potentiation, % (test concentration not listed). hit rate 0.23% among 360,000; in the data active = potentiation above about 50%
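D2 cells co-treated with compound plus 50 nM dopamine (EC20) for 90 min at 37 deg C to detect potentiation. Beta-arrestin recruitment was read as enzyme-fragment luminescence after 1 h at ambient temperature. Full response was set by 57 uM dopamine.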
D2 antagonist: D2 dopamine receptor (human) antagonism; P14416; HEK293 TREx D2 cells, calcium flux, dopamine EC80; inhibition, % at 10 µM; hit rate 2% among 340,000; AID 485344; in the data active = inhibition above about 30%; inactive = below that, where a call was filed; note: 0% is about no effect
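Calcium flux kinetic readout in an inducible HEK293 TREx D2 line plated overnight at 30 C. After 180 s compound exposure, an EC80 dopamine challenge follows with another 180 s kinetic read to detect antagonism.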
The depositor's hits bear a star; ! = not confirmed by another sample. An excerpt weighted towards active compounds, which were near 2.4% of everything screened.

How did COC(=O)c1ccc(CN2CCc3ccc(NC(=O)c4ccncc4)cc3C2)cc1 do in these assays?
D2 PAM-1: -12.9; D2 ag-1: 1.4; D2 ag-2: 3.0; D2 PAM-2: -36.9; D2 antagonist: 34.6*

Results for Cc1ccc2c(nc3s/c(=C\c4ccc(-c5ccccc5C(=O)O)o4)c(=O)n32)c1C ?
D2 PAM-1: -9.0; D2 ag-1: 39.7*; D2 ag-2: -4.3; D2 PAM-2: -4.6; D2 antagonist: -7.7

How did N#CC1(c2ccccc2)CCC(NCCc2ccccc2)CC1 (stereo unspecified) do in these assays?
D2 PAM-1: -24.2; D2 ag-1: 2.7; D2 ag-2: -0.3; D2 PAM-2: -19.5; D2 antagonist: 45.6*

Results for Cc1cccc(CCNC(=O)C2CCN(S(=O)(=O)c3c(C)nn(C)c3C)CC2)c1 ?
D2 PAM-1: -11.1; D2 ag-1: 0.0; D2 ag-2: -1.7; D2 PAM-2: 8.6; D2 antagonist: 32.3*

Results for Cc1ccc(-c2nc(CN3CCCCC3CCN3CCCC3=O)c(C)o2)o1 (stereo unspecified) ?
D2 ag-2: -20.0; D2 PAM-2: -15.7

Results for O=C(N/N=C/c1ccccn1)C1CC1 ?
D2 PAM-1: -18.7; D2 ag-1: 0.8; D2 ag-2: -1.1; D2 PAM-2: 3.0; D2 antagonist: 31.9*

Results for Cc1ccc2c(C)c(C(=O)N3CCN(Cc4ccc5c(c4)OCO5)CC3)oc2c1C ?
D2 PAM-1: -6.9; D2 ag-1: 0.1; D2 ag-2: 8.2; D2 PAM-2: -31.7; D2 antagonist: 4.7

Results for O=C1C2CCCCN2C(=O)N1CCCCN1CCN(c2ccc(F)cc2)CC1 (stereo unspecified) ?
D2 PAM-1: -23.8; D2 ag-1: 0.2; D2 ag-2: -5.2; D2 PAM-2: -4.2; D2 antagonist: 11.2

Results for CCCn1nnnc1NCc1ccc(SC)cc1 ?
D2 PAM-1: 5.6; D2 ag-1: -1.4; D2 ag-2: -1.0; D2 PAM-2: -1.0; D2 antagonist: 36.9*

Results for Cc1ccc(NC2=C(Cl)C(=O)c3ccccc3C2=O)cc1 ?
D2 PAM-1: -3.8; D2 ag-1: 0.4; D2 ag-2: 8.3; D2 PAM-2: 20.7; D2 antagonist: 15.6

How did COc1ccccc1CNC(=O)c1cc(Sc2cccc(Cl)c2)nc2ccccc12 do in these assays?
D2 PAM-1: -0.3; D2 ag-1: -0.3

Results for O=C(CN1CCN(c2ccc(F)cc2)CC1)N1N=CCC1c1ccccc1 (stereo unspecified) ?
D2 PAM-1: 2.2; D2 ag-1: 0.3; D2 ag-2: 1.3; D2 PAM-2: -18.7; D2 antagonist: 36.3*

What do the screens show for `CCc1ccc(N=C2NC(=O)/C(=C/c3cc(OC)c(O)c(OC)c3)S2)cc1`?
D2 PAM-1: -20.9; D2 ag-1: 5.0; D2 ag-2: inconclusive; D2 PAM-2: -55.1; D2 antagonist: 14.6

How did O=C(c1ccco1)N1CCN(C(c2ccccn2)c2nnnn2C2CCCC2)CC1 (stereo unspecified) do in these assays?
D2 PAM-1: 35.3*; D2 ag-1: 0.0; D2 ag-2: -1.4; D2 PAM-2: 7.2; D2 antagonist: -13.0

How did COCCc1ccc(OCC(O)CNC(C)C)cc1 (stereo unspecified) do in these assays?
D2 PAM-1: -4.3; D2 ag-1: 1.2; D2 ag-2: -1.5; D2 PAM-2: -0.1; D2 antagonist: 33.9*!

What do the screens show for `Nc1nc(NC(=O)/C=C\C(=O)O)nn1-c1ccccc1`?
D2 PAM-1: 2.7; D2 ag-1: 0.9; D2 ag-2: -0.4; D2 PAM-2: -6.2; D2 antagonist: 35.5*

Results for COc1ccc(C(=O)c2ccc(OC)c(OC)c2)cc1OC ?
D2 PAM-1: -7.6; D2 ag-1: -0.2; D2 ag-2: -2.2; D2 PAM-2: -2.0; D2 antagonist: -6.6

How did Cc1ccc(-c2nn(-c3cccc(F)c3)cc2CN(Cc2nccn2C)C(C)C)o1 do in these assays?
D2 PAM-1: -15.1; D2 ag-1: -0.8; D2 ag-2: -4.3; D2 PAM-2: -18.0; D2 antagonist: 2.5

Results for COc1ccc(OC)c(NC(=O)Nc2cccc(OCc3cc(=O)n4cc(C)ccc4n3)c2)c1 ?
D2 PAM-1: -6.7; D2 ag-1: -0.7

What do the screens show for `Cc1ccn(CCNC(=O)C2CCC(=O)N(CCc3ccc(Cl)cc3)C2)n1` (stereo unspecified)?
D2 PAM-1: 34.6*; D2 ag-1: -0.5; D2 ag-2: -1.0; D2 PAM-2: 16.3; D2 antagonist: 2.3
